# Test results: the OligoGym collection
# Molecular target: ARL4D
# Test: pooled miR-30 sensor sort-seq; sequence = guide strand
# Conditions: shRNA
# Also: reference of the scale not given here.
row,Sequence,sensor-assay potency score (higher = more potent)
1,ATTCGGTGCAACTCCACCTTGG,-0.512
2,TTGCACATGAGTGAGAGTGGCG,-0.774
3,TGGAAGGTGATGCCACGCGATC,-1.76
4,TTGTTGGCCAGCACCAGCACTG,-0.806
5,ACAAACACTAGACCGTCTGTCC,-0.415
6,AAACTCCTTGAACTTGAGGCGG,-0.934
7,TCCTCTTGAGGATCATCTCATA,-1.96
8,AACTCCTTGAACTTGAGGCGGT,-0.138
9,TATAAGAGCGCCACAGTGGTCG,-0.158
10,ACACTCTGGACAAACTCCTTGA,-0.682
11,TTCGGTGCAACTCCACCTTGGC,0.0163
12,TTGGAAGGTGATGCCACGCGAT,-0.67
13,TGATTCGGTGCAACTCCACCTT,0.0703
14,TTCCTCTTGAGGATCATCTCAT,0.0255
15,TTTGGTGGGGACACTCTGGACA,-0.71
